Experimental data as given in publication PMC4336329 (PLoS ONE, 2015).
About 14,000 (4.5%) of roughly 310,000 compounds showed an effect of 50% or more. The effect is printed as a negative number. Shown is part of a subset that was picked to be rich in strong results.

Biological target: human ether-à-go-go-related gene (hERG) potassium channel (human, UniProt Q12809)
Assay: primary screen, population patch clamp on CHO cells stably expressing hERG; higher = less effect of the substance
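Also: peak tail current of the secondary pulse compared with the same well before compound.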

Sequence of human ether-à-go-go-related gene (hERG) potassium channel (Q12809 whole entry, looked up): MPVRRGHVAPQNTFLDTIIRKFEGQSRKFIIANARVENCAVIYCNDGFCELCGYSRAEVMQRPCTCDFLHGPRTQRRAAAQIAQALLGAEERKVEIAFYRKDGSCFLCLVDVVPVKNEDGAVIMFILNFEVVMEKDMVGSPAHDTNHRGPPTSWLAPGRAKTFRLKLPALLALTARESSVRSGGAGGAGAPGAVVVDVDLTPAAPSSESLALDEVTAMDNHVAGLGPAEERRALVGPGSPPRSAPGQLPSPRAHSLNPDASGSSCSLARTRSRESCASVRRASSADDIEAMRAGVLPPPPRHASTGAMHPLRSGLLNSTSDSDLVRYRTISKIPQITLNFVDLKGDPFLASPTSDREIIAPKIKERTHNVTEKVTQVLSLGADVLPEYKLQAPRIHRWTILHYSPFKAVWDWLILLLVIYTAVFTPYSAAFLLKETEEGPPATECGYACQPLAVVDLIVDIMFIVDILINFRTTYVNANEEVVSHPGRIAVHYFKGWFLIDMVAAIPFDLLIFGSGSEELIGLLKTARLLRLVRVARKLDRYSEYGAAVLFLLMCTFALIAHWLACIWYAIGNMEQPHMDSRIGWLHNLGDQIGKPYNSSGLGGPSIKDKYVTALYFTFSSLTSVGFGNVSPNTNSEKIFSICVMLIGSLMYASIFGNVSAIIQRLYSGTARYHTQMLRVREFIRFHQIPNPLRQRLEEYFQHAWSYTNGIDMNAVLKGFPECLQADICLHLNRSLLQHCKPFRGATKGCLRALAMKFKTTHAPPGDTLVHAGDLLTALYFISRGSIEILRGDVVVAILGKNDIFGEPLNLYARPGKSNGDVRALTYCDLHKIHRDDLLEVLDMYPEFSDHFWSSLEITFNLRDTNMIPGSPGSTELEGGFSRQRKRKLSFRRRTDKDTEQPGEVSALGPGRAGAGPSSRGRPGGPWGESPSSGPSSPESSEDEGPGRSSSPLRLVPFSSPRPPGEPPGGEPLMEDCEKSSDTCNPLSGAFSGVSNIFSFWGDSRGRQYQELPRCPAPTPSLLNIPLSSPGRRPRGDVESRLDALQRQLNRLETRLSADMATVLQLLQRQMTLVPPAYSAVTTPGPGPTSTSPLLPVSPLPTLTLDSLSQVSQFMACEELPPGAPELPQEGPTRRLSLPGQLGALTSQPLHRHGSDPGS

Row | Compound | hERG current change (%, negative = inhibition) at 10uM [%]
1 | CSc1ccccc1NC(=O)c1cc(S(=O)(=O)N(C)C)ccc1N1CCCC1 | -54.7
2 | CCOC(=O)CNC(=O)CSc1nnc(NC(=O)c2ccc3c(c2)OCO3)s1 | 3.8
3 | O=C(CSc1ccccc1)N1CCCC(N2CCN(c3ccccc3)CC2)C1 (stereo not drawn) | -33.7
4 | CCCCn1c(N)c(N(CC(C)C)C(=O)c2ccc(S(=O)(=O)N3CCCCCC3)cc2)c(=O)[nH]c1=O | 9.58
5 | O=C(Nc1ccccc1C(=O)N1CCCC1)c1ccc(Cl)cc1Cl | 14
6 | Cc1ccc(C(=O)OCC(=O)Nc2ccccc2)cc1NC(=O)c1ccco1 | -4.37
7 | O=C(COc1ccc(Cl)cc1)Nc1ccc(NC(=O)c2ccco2)cc1 | 13.4
8 | O=C(CN1CCN(c2ccc(F)cc2)CC1)N(C1CCCC1)C1CCS(=O)(=O)C1 (stereo not drawn) | -40.4
9 | COc1ccc(Cl)cc1NC(=O)NCC1CCN(C(=O)OC(C)(C)C)CC1 | 4.67
10 | CCN1CCN(CCCNC(=O)c2ccc3c(c2)NC(=O)/C(=C\c2cccc(C)c2)S3)CC1 | -38.6
11 | Cc1cc(S(=O)(=O)NCCN2CCOCC2)ccc1Cl | 21.3
12 | CN1C(=O)C(=Cc2ccc(N3CCCCCC3)cc2)C(=O)N(C)C1=O | 13.1
13 | CC1CCN(c2ccccc2NC(=O)c2cc([N+](=O)[O-])ccc2N2CCOCC2)CC1 | -2.63
14 | CCCCC(c1nnnn1Cc1ccco1)N1CCN(C(=O)c2ccco2)CC1.Cl (stereo not drawn) | -51.8
15 | O=c1oc(-c2cccs2)nc2sc3c(c12)CCCC3 | -1.83
16 | COc1ccc(Cl)cc1NC(=O)CSc1nnc(COc2ccccc2)n1N | -5.96
17 | O=C1c2ccccc2C(=O)N1c1ncn[nH]1 | 11.3
18 | CCn1c(=O)c(C(=O)CN2CCc3ccccc32)c(N)n(Cc2ccccc2)c1=O | 19
19 | N#Cc1cccnc1N1CCN(C(=O)c2cccc3c2C(=O)c2ccc(Cl)cc2S3(=O)=O)CC1 | -56.6
20 | O=C(O)CCSc1nc2ccc(Br)cc2[nH]1 | 8.75
21 | CN(C)c1nc(OCC(=O)NC(C)(C)C)nc(N(C)C)n1 | 8.21

Row | Compound | hERG current change (%, negative = inhibition) at 10uM [%]
22 | CCCC(CCC(=O)Nc1cccc([N+](=O)[O-])c1)C(=O)O (stereo not drawn) | -0.0899
23 | COc1ccc(CC(C)NCCc2ccc(OC)c(OC)c2)cc1 (stereo not drawn) | -60.3
24 | CCCc1cc(=O)oc2c(C)c(OCC(=O)NC3CCN(Cc4ccccc4)CC3)ccc12 | -51.4
25 | N#Cc1c(NC(=O)CCN2C(=O)c3ccccc3C2=O)oc(-c2ccccc2)c1-c1ccccc1 | -11.7
26 | COc1ccc(-c2nc3oc4cc(OC)ccc4c(=O)c3c(=O)n2Cc2ccco2)cc1 | -27.5
27 | CCCNC(=O)Cn1nc(C(F)(F)F)c2c1CCCC2 | 9.29
28 | CCOc1cccc(C(=O)NC(=S)Nc2ccc(N3CCN(CC)CC3)cc2)c1 | -72.1
29 | CCc1nn(CC(=O)NCCCN(C)Cc2ccccc2)c(=O)c2cc3sc(C)cc3n12 | -69.9
30 | CN1CCN(S(=O)(=O)c2ccc(NC(=O)COc3ccccc3Cl)cc2)CC1 | 20.1
31 | N#CC[C@H](Cc1ccccc1)N1CC[C@@H](NC(=O)OCc2ccccc2)CCC1=O | -45.1
32 | CCN(C(=O)c1sc(N)c(C#N)c1C)C1CCCCC1 | 9.21
33 | Cc1c(NC(=O)C(C)OC(=O)c2ccc(Cl)nc2)c(=O)n(-c2ccccc2)n1C (stereo not drawn) | -2.18
34 | CCOc1ccc(N2CC(C(=O)N3CCN(C(=O)c4ccco4)CC3)CC2=O)cc1 (stereo not drawn) | -63.4
35 | Cc1ccc([C@@H]2C[C@H]3CN(Cc4cccc(Cl)c4)C(=O)[C@]34CCCN24)o1 | -34.3
36 | CCc1ccccc1NC(=O)C1CCN(C(=O)c2cccs2)CC1 | -24.3
37 | Cc1ccc(NC(=O)c2cccc(S(=O)(=O)N(C)c3ccccc3)c2)cc1S(=O)(=O)N1CCOCC1 | 9.04
38 | Cc1ccc2nc3c(c(Nc4ccc5c(c4)OCCO5)c2c1)CCC3.Cl | -51.7
39 | COc1ccc(S(=O)(=O)N2CCOCC2)cc1NC(=O)c1cccc2c(=O)c(C)c(-c3ccccc3)oc12 | -32.9
40 | Cc1cc2[nH]c(=O)c(=O)[nH]c2cc1S(=O)(=O)Nc1cccc(Cl)c1C | -0.165
41 | CCCc1oc(C(=O)O)cc1CN1CCOCC1.Cl | 8.54
42 | CN(C(=O)c1cccc(NC(=O)c2ccco2)c1)c1ccccc1 | 13.3

Row | Compound | hERG current change (%, negative = inhibition) at 10uM [%]
43 | O=c1cc(CNc2cc(C(F)(F)F)cc(C(F)(F)F)c2)nc2sccn12 | -6.36
44 | CC(C)Oc1ccc(C(=O)NC2CCN(Cc3ccccc3)CC2)cc1 | -60.8
45 | O=C(Nc1nc2ccc(F)cc2s1)C1CC(=O)N(c2ccc3c(c2)OCCO3)C1 (stereo not drawn) | -8.48
46 | COC(=O)c1c(C(=O)OC)c2ccccn2c1C(=O)c1ccccc1 | 6.74
47 | CC1CCN(C2(O)C(=O)Nc3ccc(Br)cc32)CC1 (stereo not drawn) | 19.4
48 | CC(=O)c1sc(NC(=O)C(C)C)nc1C | -0.878
49 | C=C(C)COc1ccc2c(C)c(CC(=O)N3C[C@H]4C[C@@H](C3)c3cccc(=O)n3C4)c(=O)oc2c1C | -49.2
50 | CCN1CCCC(NC(=O)c2cc([N+](=O)[O-])ccc2OC)C1.Cl.O (stereo not drawn) | -11.8
51 | CCS(=O)(=O)N1CCCC(C(=O)c2ccc(OC)cc2C)C1 (stereo not drawn) | 28.9
52 | CCCCN(CCCC)CCNC(=O)CN1C(=O)CSc2ccc(S(=O)(=O)N3CCCCC3)cc21 | -74.7
53 | CCCCN(CC)CCCNC(=O)c1cc2c(-c3ccc(OC)c(OC)c3)nn(C)c2s1 | -7.25
54 | Cc1ccc(C)c(CN2C(=O)CSc3ccc(C(=O)NCC(C)CN4CCC(C)CC4)cc32)c1 (stereo not drawn) | -75.8
55 | CCC(=O)Nc1c2c(nn1-c1cccc(Cl)c1)CS(=O)(=O)C2 | -38.7
56 | CN1C(=O)CN=C(c2ccc(Cl)cc2)c2cc(Cl)ccc21 | -33.8
57 | CCc1cccc2c(C(=O)COC(=O)c3nccnc3N)c[nH]c12 | -5.69
58 | COc1ccc(OCCOC(=O)c2cc(S(=O)(=O)N3CCOCC3)c(Cl)cc2Cl)cc1 | -17.7
59 | O=c1[nH]nc(N/N=C/c2ccc(Cl)cc2Cl)c(=O)[nH]1 | -1.17
60 | CCOC(=O)C1CCCN(CC(O)COC(c2ccccc2)c2ccccc2)C1 (stereo not drawn) | -79.7
61 | CC(C)(CO)CN1CCC(n2nccc2NC(=O)C2CCCC2)CC1 | 11.4
62 | O=C(/C=C/c1ccccc1)N/C(=C/c1ccccc1)C(=O)Nc1ccccc1O | -27.3
63 | O=c1c2ccccc2c2ccccc2c(=O)n1CC1CCCO1 (stereo not drawn) | -14.4

Row | Compound | hERG current change (%, negative = inhibition) at 10uM [%]
64 | COc1ccc2cc(C(=O)C3CCCN(C(=O)c4csnn4)C3)ccc2c1 (stereo not drawn) | -13.2
65 | CCN1CCN(CCc2nc3cc(NC(=O)COc4ccccc4)ccc3n2C)CC1 | -49.8
66 | COc1ccc(/C=N/n2c(C3CCCCC3)n[nH]c2=S)c(OC)c1 | 23.6
67 | COc1ccc(N2C(=O)CC(NCCNc3ccc([N+](=O)[O-])cn3)C2=O)cc1 (stereo not drawn) | -34
68 | O=C(Cn1cc(SCc2ccc(F)cc2)c2ccccc21)N1CCOCC1 | -29.9
69 | Nc1ccc([N+](=O)[O-])cc1C(=O)NNC(=O)c1ccco1 | 25.9
70 | Cc1cccc(OCC(O)Cn2c(NCc3cccnc3)nc3c2c(=O)[nH]c(=O)n3C)c1 (stereo not drawn) | -9.46
71 | COc1ccc(Cl)cc1NC(=O)CCCN1C(=O)CCC1=O | 14.4
72 | CCN1CCN(c2nc3c(c(=O)n(C)c(=O)n3C)n2CCSc2ncccn2)CC1 | 3.51
73 | CCC(C(=O)c1ccc2ncccc2c1)c1ccccc1 (stereo not drawn) | -52.7
74 | Cc1ccccc1-c1nnc(CN2CCC(C)CC2)o1.Cl | -6.6
75 | O=C(Nc1ccccc1Cl)c1cc(S(=O)(=O)N2CCCCC2)ccc1N1CCOCC1 | -39.7
76 | COc1cccc(NC(=S)C(C#N)=C2N(C)c3ccccc3N2C)c1 | 4.88
77 | COCCN(C(=O)Nc1ccccc1OC)c1nc2ccccc2s1 | 19.9
78 | CC(=O)Nc1cccc(C(=O)/C=C/c2ccc(F)cc2)c1 | -31.1
79 | Cl.Fc1ccc(Nc2nc(N3CCOCC3)c3ccccc3n2)cc1 | -2.91
80 | O=C(NC1CCN(Cc2ccccc2)CC1)c1ccc2c(c1)[nH]c(=O)n2Cc1ccc(F)cc1 | -21.8
81 | COc1ccc(N(C(=O)c2ccc(Cl)cc2)C2=CC3CCC(C2)N3C)cc1.Cl (stereo not drawn) | -82
82 | Cc1nc2ccc(Br)cn2c1C(=O)N/N=C\c1ccccc1[N+](=O)[O-] | 27.6
83 | CC(=NCC1CCCO1)c1c(O)n(C2CCCCC2)c(=O)[nH]c1=O (stereo not drawn) | -9.77
84 | CC1CCN(C(=O)c2ccc3c(c2)NC(=O)/C(=C/c2ccccc2)S3)CC1 | 11
